This note sets out measurements from PubChem BioAssay (NCATS).

The structures appear in SMILES notation. Records with an inconclusive call do not appear. The source made the active and inactive calls. Calls come from the whole dose curve; tested in HEK293 reporter line.
% is set by controls: 0 for no effect and ±100 for the full control effect; potency is the fitted concentration of half-maximal effect.

A short description of the test: qHTS for Inhibitors of the Functional Ribonucleoprotein Complex (vRNP) of Lassa (LASV) Arenavirus: Viability assay - alamar blue signal for LASV Primary Screen (AID 1347083). Note: nearly all actives have a fitted effect of over 80% in size. The following applies: cell viability, alamar blue fluorescence (LASV minigenome counter-screen); series mostly up to 57.5 µM; activity change, negative = reduced viability: at the top concentration. For orientation: In qHTS, concentration-response curves come from the screen itself.
With `O=C1N[C@@H](Cc2cnc[nH]2)C(=O)N2CCC[C@@H]12`, the “activity change, negative = reduced viability” value is 4.02% (inactive).

Turning to `C=C1[C@H]2C[C@H]3[C@H]4N5C[C@]6(C)CCC[C@]47[C@H]([C@H]2O)[C@]3(C[C@]5(O)[C@H]67)[C@@H]1O`, the “activity change, negative = reduced viability” value was -5.42% (inactive).

In the case of `CNC[C@@H](O)[C@@H](O)[C@H](O)[C@H](O)CO`, the “activity change, negative = reduced viability” value was -17.3% (inactive).

With `O=C1C[C@@H](c2ccc(O)c(O)c2)Oc2c1ccc(O[C@@H]1O[C@H](CO)[C@@H](O)[C@H](O)[C@H]1O)c2O`, the “activity change, negative = reduced viability” value was 6.5% (inactive).

With `CC(C)c1cc(C(=O)N2Cc3ccc(CN4CCN(C)CC4)cc3C2)c(O)cc1O`, the Potency was 544 nM (active).

Regarding `NC(=O)Nc1ccc(Cl)c(Cl)c1`, the “activity change, negative = reduced viability” value is -8.65% [at 115 µM] (inactive).

As to `CC(C)(O)c1ccc2c(c1)CCC1C(C)(C(=O)O)CCCC21C` (stereo not given), the “activity change, negative = reduced viability” value was -17.5% (inactive).

For the compound `O=C1N[C@@H](Cc2c[nH]c3ccccc23)C(=O)N[C@H]1Cc1ccccc1`, the “activity change, negative = reduced viability” value was -8.72% (inactive).

Consider `C/C=C(\C)C(=O)O[C@@H]([C@H](O)c1cc2ccc(=O)oc2cc1OC)C(C)(C)O`, for which the “activity change, negative = reduced viability” value was 0.273% (inactive).

For `Cc1c(O[C@@H]2O[C@H](CO)[C@@H](O)[C@H](O)[C@H]2O)c(CO)c(O[C@@H]2O[C@H](CO)[C@@H](O)[C@H](O)[C@H]2O)c2c1O[C@@H](c1ccccc1)C[C@@H]2O`, the “activity change, negative = reduced viability” value is 5.95% (inactive).

For `CC12CCC(C1)C(C)(C)C2=O` (stereo not given), the “activity change, negative = reduced viability” value is 11.8% (inactive).

On to `c1ccc2nc(-c3ccc4c(c3)OCO4)ccc2c1`, for which the “activity change, negative = reduced viability” value is -0.227% (inactive).

In the case of `C[C@]12CCC3C(C[C@@H](O)[C@H]4C[C@@H](O)CC[C@]34C)C1CC[C@@H]2O` (stereo not given in full), the “activity change, negative = reduced viability” value is -1.45% (inactive).

`C=C(C)C1CCC(C)(O)CC1` (stereo not given): the “activity change, negative = reduced viability” value was 19.3% [at 115 µM] (inactive).

Turning to `N#CC(=C(O)c1ccc(Cl)cc1Cl)c1nc2cc(Cl)ccc2c(=O)[nH]1`, the “activity change, negative = reduced viability” value is 9.15% (inactive).

As for `ClC1=C(Cl)[C@]2(Cl)[C@@H]3[C@@H](Cl)[C@H]4O[C@H]4[C@@H]3C1(Cl)C2(Cl)Cl`, the “activity change, negative = reduced viability” value was -21.7% (inactive).

Turning to `COC(=O)Cc1ccccc1`, the “activity change, negative = reduced viability” value is 6.72% [at 115 µM] (inactive).

As for `COc1c2c(c3c(c1OC)c(=O)c1ccccc1n3C)OCO2`, the “activity change, negative = reduced viability” value was 7.27% (inactive).

For `CCCCCCOC(=O)CCC`, the “activity change, negative = reduced viability” value was 4.27% [at 115 µM] (inactive).

With `C/C=C(\C)C(=O)OC(C)(C)[C@H]1Cc2cc3ccc(=O)oc3cc2O1`, the “activity change, negative = reduced viability” value was 6.62% (inactive).

For the compound `COc1cc2cc(Oc3ccc4ccc(=O)oc4c3)c(=O)oc2cc1OC1OC(COC(=O)CC(C)(O)CC(=O)O)C(O)C(O)C1O` (stereo not given), the “activity change, negative = reduced viability” value was -2.59% (inactive).

In the case of `COC(=O)/C=C/c1ccccc1`, the “activity change, negative = reduced viability” value was 5.16% [at 115 µM] (inactive).

Take `CCOC(=O)CC(C)C`: the “activity change, negative = reduced viability” value was 3.1% [at 115 µM] (inactive).

Take `C=C(C)[C@@H]1CC[C@@H](C)C[C@@H]1O`: the “activity change, negative = reduced viability” value was -3.14% [at 115 µM] (inactive).

`CCCCC/C=C\C[C@@H]1O[C@H]1C(O)/C=C\C/C=C\CCCC(=O)O` (stereo not given in full): the activity change, negative = reduced viability was 5.76% [at 0.757 µM] (inactive).

On to `C#CCCC/C(=C\C(=O)N(C)[C@H](C(=O)N(C)[C@H](C(=O)N(C)[C@H](C(=O)N(C)[C@H](C(N)=O)C(C)C)C(C)C)C(C)C)C(C)C)OC`, for which the “activity change, negative = reduced viability” value is -4.19% (inactive).

In the case of `Cn1c2c(c(=O)c3ccccc31)CCC(C)(C)O2`, the “activity change, negative = reduced viability” value was -0.491% (inactive).

For the compound `COc1cc(CCc2ccccc2)c(C(=O)O)c(O)c1C/C=C(/C)CCC=C(C)C`, the “activity change, negative = reduced viability” value is 18.7% (inactive).

`COc1ccc2cc1Oc1ccc(cc1)CC1c3cc(c(OC)cc3CCN1C)Oc1c(OC)c(OC)c(OC)c3c1C(C2)N(C)CC3` (stereo not given): the “activity change, negative = reduced viability” value was -3.63% [at 24.7 µM] (inactive).

Consider `O=c1[nH]c(=O)c2ncn(C3OC(CO)C(O)C3O)c2[nH]1` (stereo not given), for which the “activity change, negative = reduced viability” value was 20% (inactive).

Turning to `Cc1c[nH]c(C=C2C(=O)Nc3ccccc32)c1CCC(=O)O`, the “activity change, negative = reduced viability” value is -20.7% (inactive).

Take `O=C1Nc2ccc(Cl)cc2C(C#CC2CC2)(C(F)(F)F)O1` (stereo not given): the “activity change, negative = reduced viability” value was -10% (inactive).

With `OCCN1C[C@H](O)[C@@H](O)[C@H](O)[C@@H]1CO`, the “activity change, negative = reduced viability” value was -1.12% (inactive).

On to `OC[C@H]1O[C@@H](Oc2ccc(O)cc2)[C@H](O)[C@@H](O)[C@H]1O`, for which the “activity change, negative = reduced viability” value is -22.2% (inactive).

On to `O=C(OCC#CCSc1nnc(-c2cccc3ccccc23)o1)c1cc2ccccc2s1`, for which the “activity change, negative = reduced viability” value is 9.81% (inactive).

Take `CC(C)(O)c1cc2nc(-c3cnc(N)nc3)nc(N3CCOCC3)c2s1`: the Potency is 193 nM (active).

Turning to `O=C(/C=C/c1ccccc1)NCCc1cnc[nH]1`, the “activity change, negative = reduced viability” value is 18.2% (inactive).

As for `COc1cc2c(c(OC)c1OC)-c1c(cc(OC)c(OC)c1OC)C[C@](C)(O)[C@@H](C)C2`, the “activity change, negative = reduced viability” value was 4.71% (inactive).

As to `COC(=O)C1=CO[C@@H](C)[C@@H]2CN3CC[C@]4(C(=O)Nc5c4ccc(OC)c5OC)[C@H]3C[C@H]12`, the “activity change, negative = reduced viability” value is -17.2% (inactive).

Take `C/C=C\C/C=C/CCCCCCCCOC(C)=O`: the “activity change, negative = reduced viability” value is -3.53% [at 115 µM] (inactive).
